TROY signal inh: inhibitors of TROY-dependent NF-kB signaling | Q293 LMP1-TROYcd NF-kB luciferase reporter, 4 h | inhibition, % at 10 µM | 0.98% of 360,000 active;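 active means compounds whose plate-normalised and pattern-corrected inhibition of the luciferase reporter signal at the single screening dose is 50% or more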
TWEAK-Fn14 inh: inhibitors of TWEAK-Fn14 interaction signaling; TWEAK-stimulated Fn14 reporter cells, luciferase luminescence, 8 h; 2% of 360,000 active; inhibition, % at 10 µM; in the data active means inhibition above about 50%
LMP1 NFkB inh: Epstein-Barr LMP1 NF-kappaB reporter inhibition | LMP1-induced NF-kappaB luciferase reporter cells, luminescence | 0.69% of 350,000 active | AID 504558 | inhibition, % at 12.5 µM; in the data active means inhibition above about 41%; inconclusive means no clear call, values can overlap the other calls
LGR2 antag: Drosophila LGR2 receptor signaling inhibition; AID 720647; 0.35% of 380,000 active; HEK293 LGR2, CRE-luciferase, bursicon-stimulated, 4 h; inhibition, % at 9.99 µM;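 active means drop in luminescence signal, shown as inhibition above about 50% in the replicate tests, limit read from the data, passing the limit was not always enough; inconclusive means probably only some replicates passing the limit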;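 further: agonist challenge used bursicon conditioned medium at about half maximal strength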
HSF1 inhib: HSF1 inhibition | NIH3T3-HGL HSE-luciferase, MG132-induced, luminescence 8 h; active compounds read low | activity change, negative = inhibition, % at 7.5 µM (by protocol) | 0.77% of 300,000 active | AID 2098;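 active means more than half of replicate wells show activity change below -50%, luminescence cut by over half; inconclusive means some wells, but at most half, below -50%; inactive means no replicate well below -50%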;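 further: luciferase reports HSF-1 transcriptional activity via heat shock element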
HSF-1 act: increases HSF-1 driven luciferase reporter signal. NIH3T3-HGL HSF-1 luciferase reporter, MG132, 8 h; 100% = twice DMSO control signal. activation, % at 9 µM. 1.7% of 300,000 active. AID 504408;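 active means mean replicate activation of at least 50% with a set share of replicates each reaching 50%; inconclusive means only one of those two conditions met; inactive means mean below 50% and too few replicates reaching it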
A number is an active result; 0 = inactive; ? = inconclusive; - = no result shown. Shown are actives, neighbours in structure and some others; about 3.6% of the full set was active somewhere.

SMILES	TROY signal inh	TWEAK-Fn14 inh	LMP1 NFkB inh	LGR2 antag	HSF1 inhib	HSF-1 act
Cc1nn(-c2ccccc2Cl)c(Cl)c1/C=N/Nc1cccc(C(=O)O)c1	0	0	69	80	-71	0
C[C@@H]1CN([C@H](C)CO)C(=O)c2cc(C#CC3CCCCC3)cnc2O[C@@H]1CN(C)Cc1cncnc1	-	-	-	0	-	-
O=C1CCCN1Cc1ncnn1-c1ccccc1	-	65	0	-	0	0
Cn1c(Sc2ccccc2Cl)c(C=O)c2ccccc21	0	0	0	-	0	0
CNC(=O)C[C@@H]1CC[C@@H]2[C@H](COc3ccc(NC(=O)Cc4cccs4)cc3C(=O)N2C)O1	-	-	-	0	-	-
NC(=O)c1nn(-c2ccccc2)nc1NC(=O)CN1CCCCC1	0	0	0	-	0	53.3
O=C(C[C@H]1C[C@@H]2c3cc(NS(=O)(=O)c4ccc(F)cc4)ccc3O[C@@H]2[C@@H](CO)O1)NCc1cc(F)ccc1F	-	-	-	0	-	-
C[C@@H]1CN([C@H](C)CO)C(=O)c2cc(NC(=O)C3CC3)ccc2O[C@H]1CN(C)S(=O)(=O)c1ccc(Cl)cc1	-	-	-	0	-	-
O=C(Nc1nc(-c2cccs2)cs1)c1cccc(S(=O)(=O)N2CCCCCC2)c1	0	0	0	-	-61	0
Cc1ccc(-c2ccc(=O)n(Cc3cc(C)ccc3C)n2)cc1	0	0	0	0	0	0
O=C(CCc1nc(-c2ccccc2)no1)NCc1ccccc1CN1CCOCC1	0	0	0	0	-	-
C[C@]12CC[C@@H]3c4cc(O)c(O)cc4CC[C@H]3[C@@H]1CC[C@@H]2O	0	0	0	0	0	85.4
Cc1ccc(Oc2cc([N+](=O)[O-])cc3c2C(=O)Nc2ccccc2O3)cc1	0	56	0	0	0	0
Cc1cc(C2=NNC(=NC3CC3)SC2)c(C)n1-c1ccccc1F	89.2	103.8	77.9	94.7	-67.8	0
O=C(c1ccco1)N1CCCN(Cc2cn[nH]c2-c2ccc(-c3ccccc3)cc2)CC1	0	0	0	0	0	76.3
CCS(=O)(=O)Nc1ccc2c(c1)C(=O)N(C)C[C@@H](OC)[C@H](C)CN(C(=O)C1CC1)[C@@H](C)CO2	-	-	-	0	-	-
CCN1CCN(c2ncnc3scc(-c4ccc(OC)cc4)c23)CC1	0	91	0	0	0	0
COCCn1c(C)cc(C(=O)COC(=O)c2ccc[nH]c2=O)c1C	59	71	0	0	0	0
CNC[C@@H]1Oc2c(NC(=O)Nc3c(C)noc3C)cccc2C(=O)N([C@H](C)CO)C[C@H]1C	-	-	-	0	-	-
O=[N+]([O-])c1cc(Cl)ccc1N1CCCC1	0	0	0	0	0	0
Cc1nnc(NC(=O)c2cc3ccccc3o2)s1	0	0	0	0	0	0
CO[C@H]1CN(C)C(=O)c2cc(NC(=O)c3ccc4c(c3)OCO4)ccc2OC[C@@H](C)N(CC2CC2)C[C@H]1C	-	-	-	0	-	-
Cc1noc(C)c1NC(=O)N(C)C[C@H]1Oc2ccc(NC(=O)CCCN(C)C)cc2CC(=O)N([C@@H](C)CO)C[C@@H]1C	-	-	-	0	-	-
COc1ccccc1NC(=O)CN1CCN(CC(=O)Nc2ccccc2Cl)CC1	0	0	0	0	0	243
CCCCC(=O)Nc1cccc(NC(=O)c2cccc(Br)c2)c1	0	0	0	0	-62.3	0
SMILES	TROY signal inh	TWEAK-Fn14 inh	LMP1 NFkB inh	LGR2 antag	HSF1 inhib	HSF-1 act
Cc1cccc2nc(CSc3ccc(Cl)cc3)cn12	0	0	0	0	0	0
O=C(C[C@@H]1CC[C@@H]2[C@H](COC[C@H](O)CN2S(=O)(=O)c2ccc(Oc3ccccc3)cc2)O1)Nc1ccccc1	-	-	-	0	-	-
CN(C)CCC(=O)N1C/C(=C/c2ccccc2)C(=O)/C(=C\c2ccccc2)C1	58.6	103.4	86.9	102.4	-	-
CC(C)(C)c1ccc(C(=O)Nc2cccc3c(=O)[nH][nH]c(=O)c23)cc1	52.8	80.0	0	0	-61.4	0
CCC(C)NC(=O)Cc1c(OC)ccc2cc(Br)ccc12 (configuration not stated)	0	0	0	0	0	62
COc1ccc(N(C(=O)Cc2cccs2)C(C(=O)NC2CCCC2)c2ccncc2)cc1 (configuration not stated)	0	0	0	0	0	0

High-throughput results deposited in PubChem BioAssay by several laboratories.
